LANA-H2A inh – blocks KSHV LANA binding to histone H2A/H2B | Q9QR71 | inhibition, % (no concentration beside the values) | 0.6% of 320,000 active | cell-free LANA-H2A/H2B peptide, fluorescence polarization; in the data active means inhibition mostly above about 10%, no sharp cut-off; inactive means mostly below about 6.7%
HDAC3 inhib – human HDAC3 inhibition; O15379; recombinant HDAC3, fluorogenic peptide/trypsin coupled, fluorescence; inhibition, % at 8.3 µM; 0.15% of 320,000 active; AID 2718; in the data active means inhibition above about 26%, passing the limit was not always enough
Yeast superoxide – caloric restriction mimetics inhibiting age-related superoxide in yeast | S. cerevisiae aged cells, superoxide DHE fluorescence; active compounds read low | superoxide response (% of plate mean), % at 10 µM | 0.18% of 330,000 active | AID 2690;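 active means superoxide response under a set limit, about three screen SD below normal, cut at about 65% in these data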;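 further: yeast aged for seven days with compound at 30 °C before DHE staining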
HIF activator – HIF pathway transcriptional activation | U2OS HRE-luciferase reporter, luminescence; normalized: DMSO 0%, desferrioxamine 100% | activation, % at 7.5 µM (by protocol) | 0.32% of 300,000 active | AID 1910;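 active means mean activation of at least 10% of the iron chelator positive control signal, with at least half of replicates also reaching 10%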
Hits are given with their value. Shown are actives, neighbours in structure and some others; about 1.2% of the full set was active somewhere.

Results for COc1ccc(/C=N/NC(=O)c2nc(-c3ccccc3)n(-c3ccccc3)n2)c(O)c1 ?
LANA-H2A inh: inactive; HDAC3 inhib: inactive; Yeast superoxide: inactive; HIF activator: 19.5

Results for CC(C)OP(=O)(OC(C)C)C(O)c1cccc([N+](=O)[O-])c1 (stereo unspecified) ?
LANA-H2A inh: inactive; HDAC3 inhib: inactive; Yeast superoxide: inactive; HIF activator: inactive

Results for CC(C(=O)Nc1nnc(C2CC2)s1)N1C(=O)C2CC=CCC2C1=O (stereo unspecified) ?
LANA-H2A inh: 12.9; HDAC3 inhib: inactive; Yeast superoxide: inactive

What do the screens show for `COc1cccc(/C=N/Nc2ccc([N+](=O)[O-])cn2)c1O`?
LANA-H2A inh: inactive; HDAC3 inhib: inactive; Yeast superoxide: inactive; HIF activator: 50

Results for COc1cccc(Cn2cc(C)cc(NC(=O)NCc3ccccc3)c2=O)c1 ?
LANA-H2A inh: 23.1; HDAC3 inhib: inactive; Yeast superoxide: inactive; HIF activator: inactive

Results for CC(=O)c1ccc(OCC(=O)OCC(=O)Nc2sccc2C(N)=O)cc1 ?
LANA-H2A inh: 15.7; HDAC3 inhib: inactive; Yeast superoxide: inactive

What do the screens show for `CCCCc1ccc(NC(=O)Cn2c(=O)c(N3CCCCC3)c(N)n(C)c2=O)cc1`?
LANA-H2A inh: inactive; HDAC3 inhib: inactive; Yeast superoxide: inactive

How did Cc1ccc(Cl)c(NC(=O)COC(=O)c2nn(C)c(=O)c3ccccc23)c1Cl do in these assays?
LANA-H2A inh: inactive; HDAC3 inhib: inactive; Yeast superoxide: inactive

Results for S=C1NC2=C(CCCC2=C2SCCCS2)C(c2ccccc2)N1 (stereo unspecified) ?
LANA-H2A inh: inactive; HDAC3 inhib: 43; Yeast superoxide: inactive; HIF activator: inactive

How did CCc1noc(C)c1C(=O)NNC(=O)c1ccccc1 do in these assays?
LANA-H2A inh: 96.5; HDAC3 inhib: inactive; Yeast superoxide: inactive

How did COc1ccc(-c2cc(=O)oc3cc(OCC(=O)NCCN4CCOCC4)ccc23)cc1 do in these assays?
LANA-H2A inh: 16; HDAC3 inhib: inactive; Yeast superoxide: inactive; HIF activator: inactive

Results for O=C(COC(=O)c1cc[n+]([O-])cc1)Nc1ccccc1Sc1ccccc1 ?
LANA-H2A inh: 140.4; HDAC3 inhib: inactive; Yeast superoxide: inactive; HIF activator: inactive

What do the screens show for `O=C1N/C(=C/c2cccs2)C(=O)N1Cc1ccc(Br)cc1`?
LANA-H2A inh: inactive; HDAC3 inhib: inactive; Yeast superoxide: inactive; HIF activator: 328.4

How did COc1ccc(Cl)cc1NC(=O)NC1CCCCC1 do in these assays?
LANA-H2A inh: 20.6; HDAC3 inhib: inactive; Yeast superoxide: inactive; HIF activator: inactive

Results for CCCCCCN1C=CC(=C/C=C(\C#N)C(=O)OCC)C=C1 ?
LANA-H2A inh: inactive; HDAC3 inhib: inactive; Yeast superoxide: inactive; HIF activator: inactive

How did CCN(CC)c1ccc(/C=N/NC(=O)c2ccoc2C)c(O)c1 do in these assays?
LANA-H2A inh: inactive; HDAC3 inhib: inactive; Yeast superoxide: inactive; HIF activator: 64.4

How did Cc1cccc(N2C(=O)CCC2=O)n1 do in these assays?
LANA-H2A inh: inactive; HDAC3 inhib: inactive; Yeast superoxide: inactive; HIF activator: inactive

What do the screens show for `CC(=O)NC(Cc1cccc(C)c1)C(=O)NC1CCN(S(=O)(=O)c2ccccc2)CC1` (stereo unspecified)?
LANA-H2A inh: 13; HDAC3 inhib: inactive; Yeast superoxide: inactive; HIF activator: inactive

How did O=C(N/N=C/C=C\c1cccc([N+](=O)[O-])c1)c1ccccn1 do in these assays?
LANA-H2A inh: 61.1; HDAC3 inhib: inactive; Yeast superoxide: inactive; HIF activator: inactive

Results for CCCc1sc(N/N=C/c2ccccn2)nc1-c1ccc(F)cc1 ?
LANA-H2A inh: inactive; HDAC3 inhib: inactive; Yeast superoxide: inactive; HIF activator: 19.8

How did CCN1C(=O)C(CC(=O)Nc2ccccc2Cl)N(NC(=O)c2cccc(F)c2)C1=S (stereo unspecified) do in these assays?
LANA-H2A inh: inactive; Yeast superoxide: inactive; HIF activator: inactive

How did CN(CCOC(=O)/C=C/c1ccccc1)C(C)(C)C do in these assays?
LANA-H2A inh: inactive; HDAC3 inhib: inactive; Yeast superoxide: inactive; HIF activator: inactive

How did CCOc1ccccc1N1CCN(C(=S)NC(=O)C23CC4CC(CC(C4)C2)C3)CC1 do in these assays?
LANA-H2A inh: inactive; HDAC3 inhib: inactive; Yeast superoxide: inactive; HIF activator: 404.4

What do the screens show for `CC1CCC(NC(=O)C(C)N2C(=O)C3CCCCC3C2=O)CC1` (stereo unspecified)?
LANA-H2A inh: inactive; HDAC3 inhib: inactive; Yeast superoxide: inactive

How did CCCCCCC1(C)NC(=S)N(c2ccccc2)N1 (stereo unspecified) do in these assays?
LANA-H2A inh: 13; HDAC3 inhib: inconclusive; Yeast superoxide: inactive; HIF activator: inactive

How did COc1ccc(NC(=S)N2CCN(C)CC2)cc1 do in these assays?
LANA-H2A inh: inactive; HDAC3 inhib: inactive; Yeast superoxide: inactive; HIF activator: inactive

Screening data: PubChem BioAssay, several laboratories
